High-throughput results (PubChem BioAssay)
FXN GAA850 act = increases GAA850 frataxin promoter reporter activity. AID 540364. 0.56% of 360,000 active. HEK293 lucGAA850 FXN promoter luciferase reporter, 24 h; percent of 10 µM SAHA response. activation, % at 6 µM;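 active means activation above the average of all compounds screened plus 3 SD, cutoff fixed separately per campaign, cut at about 7.5% in these data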;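 further: 0% = DMSO wells and 100% = 10 µM SAHA wells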
HSF1 inh = HSF1 inhibition; NIH3T3-HGL HSE-luciferase, MG132-induced, luminescence 8 h; hits give low values; activity change, negative = inhibition, % at 7.5 µM (by protocol); 0.77% of 300,000 active; AID 2098;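 active means more than half of replicate wells show activity change below -50%, luminescence cut by over half; inconclusive means some wells, but at most half, below -50%; inactive means no replicate well below -50%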;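 further: luciferase reports HSF-1 transcriptional activity via heat shock element; 0% = median of DMSO wells and -100% = zero luminescence signal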
AHR activator = activators of human aryl hydrocarbon receptor; P35869; 2.5% of 320,000 active; AID 2796; activation, % at 5 µM; AHR-responsive luciferase reporter cells, luminescence; in the data active means activation above about 47%;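 further: 0% = vehicle wells and 100% = reference agonist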
Target sequence (P35869 whole entry, looked up): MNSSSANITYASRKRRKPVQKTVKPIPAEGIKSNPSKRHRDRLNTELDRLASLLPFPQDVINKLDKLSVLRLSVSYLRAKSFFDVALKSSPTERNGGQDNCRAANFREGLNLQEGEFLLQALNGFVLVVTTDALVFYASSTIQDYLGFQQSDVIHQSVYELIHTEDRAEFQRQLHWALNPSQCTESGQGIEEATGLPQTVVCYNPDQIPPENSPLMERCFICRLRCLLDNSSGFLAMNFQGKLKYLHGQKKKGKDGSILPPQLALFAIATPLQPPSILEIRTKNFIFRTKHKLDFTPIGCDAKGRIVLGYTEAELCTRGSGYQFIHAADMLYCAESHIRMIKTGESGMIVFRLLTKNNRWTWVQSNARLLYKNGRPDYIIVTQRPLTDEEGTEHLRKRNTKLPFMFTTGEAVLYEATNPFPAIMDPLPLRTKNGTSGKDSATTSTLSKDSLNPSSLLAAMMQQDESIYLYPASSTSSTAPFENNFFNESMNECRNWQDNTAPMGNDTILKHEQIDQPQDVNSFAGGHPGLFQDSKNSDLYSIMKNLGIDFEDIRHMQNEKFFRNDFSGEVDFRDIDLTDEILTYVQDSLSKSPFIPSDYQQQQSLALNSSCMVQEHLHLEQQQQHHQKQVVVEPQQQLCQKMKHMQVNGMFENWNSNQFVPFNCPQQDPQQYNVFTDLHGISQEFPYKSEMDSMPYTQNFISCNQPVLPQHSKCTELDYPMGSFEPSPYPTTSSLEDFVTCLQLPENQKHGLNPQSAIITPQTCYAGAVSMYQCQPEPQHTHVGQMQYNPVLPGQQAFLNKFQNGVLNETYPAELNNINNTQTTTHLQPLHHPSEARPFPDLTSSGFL
HSF-1 act = increases HSF-1 driven luciferase reporter signal | NIH3T3-HGL HSF-1 luciferase reporter, MG132, 8 h; 100% = twice DMSO control signal | activation, % at 9 µM | 1.7% of 300,000 active;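 active means mean replicate activation of at least 50% with a set share of replicates each reaching 50%; inconclusive means only one of those two conditions met; inactive means mean below 50% and too few replicates reaching it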;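 further: 0% = median of the neutral control wells and 100% = twice that signal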
NR0B1 inh = NR0B1 (DAX1) inhibition. inhibition, % at 6.75 µM. HEK293 Gal4-DAX1 luciferase reporter, luminescence. 0.99% of 340,000 active. AID 504766;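 active means inhibition above the mean over all tested compounds plus 3 SD, cut at about 4.2% in these data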;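 further: 0% = DAX1-transfected cells with DMSO and 100% = empty-vector control cells with DMSO; inhibition shows as a rise in luminescence from relieved DAX1 repression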
Active calls of the source: *; ? = inconclusive; . = no result shown. Compounds with a hit are over-represented: about 5.4% of the library has one in this group of screens.

SMILES	FXN GAA850 act	HSF1 inh	AHR activator	HSF-1 act	NR0B1 inh
O=C(COC(=O)c1ccc(Cl)nc1)Nc1ccc(N2CCCCC2)cc1	0	.	3	.	1
N#CC(Cc1ccc(OC(F)F)cc1)c1nc2ccccc2[nH]1 (stereo not given)	1	21	8	59*	0
COc1cccc(N2CCN(C(=S)NCc3ccco3)CC2)c1	3	31	8	55*	1
S=C(Nc1ccccc1)Nc1ccc(Cl)cn1	4	31	24	78*	1
CN(C)C1=NC[C@H](Cc2ccccc2)N1CC1CCCCCC1	-3	.	3	.	1
O=C(O)CCC(=O)Nc1nc2nccc(-c3ccccc3)n2n1	2	11	3	3	4.8*
CCN(CC(=O)Nc1ccc(NC(C)=O)cc1)C(=O)CCCc1c[nH]c2ccccc12	-2	.	1	.	0
Cc1ccc(S(=O)(=O)NCc2ccccc2)cc1C(=O)N1CCCC(C(F)(F)F)C1 (stereo not given)	1	4	0	4	-1
CCOc1ccccc1/C=C/c1onc(C)c1S(=O)(=O)N1CCC(C(=O)N(CC)CC)CC1	-1	-60*	4	-70	0
Cc1cn(CCC(=O)Nc2ccccc2N2CCOCC2)c2ccccc12	4	13	8	19	6.8*
Cn1c(=O)c(-c2ccccc2)nc2ccccc21	2	-2	55*	12	0
CSCC[C@H](N)C(=O)NCC1CCC(C(=O)Nc2ccc3c(c2)OCO3)CC1 (stereo not given in full)	2	-2	0	2	2
O=C(CCN1CCCC1)c1cccs1	0	6	2	-9	1
CCCC(NC(=O)COc1cc2c(c3oc(=O)cc(C)c13)CCC(C)(C)O2)C(=O)O (stereo not given)	1	-55*	0	-63	-1
O=C(NC1CCCC1)c1cnc2n(c1=O)CCS2	2	-9	60*	-11	1
c1ccc(-c2cc3nc(NCc4cccs4)ccn3n2)cc1	4	.	.	.	.
O=C(Nc1nc2c(s1)CCCC2)c1cccs1	-2	.	59*	.	-2
NC(=S)N/N=C1\CCSc2ccc(Cl)cc21	-2	-5	-5	-1	.
COC(=O)c1ccc(NC(=O)CSc2ccccc2)cc1	3	7	1	33	7.4*
Nn1c(SCc2c(F)cccc2F)nnc1-c1ccccn1	3	20	-3	34	24*
COC(=O)c1sc(NC(=S)NC(=O)c2cccc(Br)c2)nc1C	3	19	19	27	4.6*
O=C(O)CCC(=O)Nc1cccc2cccnc12	-1	17	0	26	5.2*
Cc1ccc(N=CC2=C(O)CC(c3ccco3)CC2=O)cc1 (stereo not given)	2	63	-1	72*	0
O=C(COC(=O)c1cc2ccccc2oc1=O)Nc1cccc(S(=O)(=O)N2CCCCCC2)c1	5	4	1	5	1
COc1cc(/C=C(\C#N)C(=O)Nc2cccnc2)ccc1OC(C)C	2	.	1	.	1
SMILES	FXN GAA850 act	HSF1 inh	AHR activator	HSF-1 act	NR0B1 inh
COc1cc(OC)c2cc(C(=O)N/N=C/c3cccc(OC)c3O)[nH]c2c1	-2	-1	49*	11	1
CC(=O)N1CCSc2ccc(S(=O)(=O)Nc3ccc(C)cc3)cc21	0	-4	15	5	-1
Cc1ccc(-c2cc(NC(=O)CCl)n(-c3ccccc3)n2)cc1	-1	50	-4	65*	-1
COc1ccc(CCNC(=O)CSc2nnc(-c3ccco3)c(-c3ccco3)n2)cc1OC	.	-10	3	-17	.
O=C(/C=C/c1ccccc1)c1ccc2c(c1)OCCCCO2	5	21	6	34	2
N/C(=N\OC(=O)c1cccc(Cl)c1)c1ccncc1	3	3	42	42	0
CCC(C)[C@H](NC(=O)OC(C)(C)C)C(=O)N/N=C/c1cccc2nccnc12 (stereo not given in full)	1	2	1	-4	-1
CCN1C(=S)N[C@@H](CCc2ccccc2)C(C(=O)OC)=C1C	2	-2	53*	0	0
Cc1ccc(C2=Nc3ccccc3NC(C)(c3ccc(C)o3)C2)o1 (stereo not given)	2	40	41	53*	1
O=c1sc(N2CCN(c3ccc(F)cc3)CC2)nc2ccsc12	5	14	-5	39	2
Cc1ccc(C2CC(c3ccccc3OC(F)F)Nc3ncnn32)cc1 (stereo not given)	2	-4	1	0	5.3*
O=C(NCC1CCCCC1)c1ccc([N+](=O)[O-])cc1	2	3	-1	21	10*
O=C1CN(C(=O)N[C@@H](Cc2ccccc2)C(=O)N[C@@H](Cc2ccccc2)C(=O)O)c2ccccc2N1	1	4	0	-8	1
O=S(=O)(Cc1cc(-c2ccccc2Cl)no1)c1ccccc1	5	41	7	72*	2
COc1ccc(CN(C)C(=O)C2CSC3(C)CCC(=O)N23)c(OC)c1 (stereo not given)	0	.	.	.	0
Cn1c(CCCOc2ccc(Cl)cc2Cl)nnc1SCC(=O)Nc1cccc(F)c1	1	37	1	54*	-1
N#C/C(=C\c1ccc([N+](=O)[O-])o1)c1nc2ccccc2[nH]1	.	-6	55*	11	.
CCCc1cc(=O)oc2cc(OCC(=O)N3CCC(C(N)=O)CC3)ccc12	2	-5	1	-1	6.3*
CCC(=O)Nc1nnc(-c2cccs2)s1	2	9	74*	0	3
CCNC(=O)C1CCCN(Cc2ccc(C)c3ccccc23)CC1 (stereo not given)	-2	.	.	.	.
CCN1CCCC1CNC(=O)c1ccc2c(c1)NC(=O)/C(=C\c1ccccc1Cl)S2 (stereo not given)	1	.	.	.	0
COC(=O)c1c(NC(=O)CSc2ncn[nH]2)sc(C)c1C	-1	-5	5	-3	-1
Cc1n(-c2ccccc2)c2ccc(Cl)cc2[n+]1CCO	2	-6	1	-4	1
O=C(Nc1nnc(S(=O)(=O)N2CCCCCC2)s1)c1ccccc1Cl	-1	-70*	1	-78	1
COc1cc(/C=C/C(=O)NC(C)C2CC3CCC2C3)cc(OC)c1OC (stereo not given)	-1	-88*	12	-91	0
SMILES	FXN GAA850 act	HSF1 inh	AHR activator	HSF-1 act	NR0B1 inh
CC1(C)CC(=O)C2=C(C1)c1c(ccc3ccccc13)NC2c1ccco1 (stereo not given)	-1	63	46	92*	2
O=C(COC(=O)CCc1c[nH]c2ccccc12)Nc1cc([N+](=O)[O-])ccc1Cl	-3	.	5	.	0
Cc1ccc(NC(=O)c2cccc(Cl)c2)nc1	3	12	7	26	2
Cc1nc(C(=O)NNC(=O)c2cccc(Cl)c2)c(C(F)(F)F)o1	2	-71*	0	-77	-1
CC(C)(C)c1cc(NC(=O)c2c(F)cccc2Cl)n(-c2ccccc2)n1	2	2	3	9	4.5*
O=C(Nc1ccc2c(c1)OCO2)C(c1ccccc1)N1CCCCC1 (stereo not given)	-3	-4	60*	6	0
COc1ccc(OC)c(/C=N/Nc2nncn2/N=C/c2cc(OC)ccc2OC)c1	-5	38	51*	81*	-1
Cc1nonc1OCCNCc1c(C(=O)N(C)C)nc2ccc(Cl)cn12	-1	2	3	12	0
